Inhibition data for 17 compounds are collected here from PubChem BioAssay.

Each structure is given as a SMILES string. Active and inactive are the calls of the source. No rule for the calls is given here.

The target of the experiment is Pantothenate synthetase (Mycobacterium tuberculosis (strain ATCC 25618 / H37Rv)) (UniProt P9WIL5). Nature of the experiment: Recombinant Mtb pantothenate synthetase (PanC) inhibitors, coupled enzyme, confirmatory (AID 375).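 Also: 0% = full reaction with vehicle and 100% = no enzyme background.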 The settings on record: coupled enzyme assay; at 10 µM, active compounds read high.
Pantothenate synthetase (Mycobacterium tuberculosis (strain ATCC 25618 / H37Rv)), sequence (P9WIL5 whole entry, looked up): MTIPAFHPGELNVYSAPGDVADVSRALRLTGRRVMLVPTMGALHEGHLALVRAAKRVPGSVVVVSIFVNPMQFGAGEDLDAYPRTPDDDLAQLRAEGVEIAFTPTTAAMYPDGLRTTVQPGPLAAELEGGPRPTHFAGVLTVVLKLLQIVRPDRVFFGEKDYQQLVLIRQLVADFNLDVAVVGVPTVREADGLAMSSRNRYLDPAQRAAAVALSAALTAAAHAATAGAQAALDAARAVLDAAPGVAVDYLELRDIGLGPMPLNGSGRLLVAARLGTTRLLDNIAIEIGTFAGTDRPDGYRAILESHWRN
Broadly, the inhibition is the percentage by which the read-out fell short of the control. Turning to `COc1ccc(CN(C(=O)c2oc3ccccc3c2C)C2CCS(=O)(=O)C2)cc1` (configuration not stated), the inhibition is 0% (inactive).
For `O=C(CN1C(=O)NC2(CCCCCC2)C1=O)N1CCC(Cc2ccccc2)CC1`, the inhibition is 2% (inactive).
With `O=C(COC(=O)c1cc(S(=O)(=O)N2CCOCC2)cs1)c1ccccc1`, the inhibition was 0% (inactive).
Turning to `COCC(=O)N(c1ccc(C(C)C)cc1)C1C=CS(=O)(=O)C1` (configuration not stated), the inhibition is 0% (inactive).
With `O=C(COC(=O)C1CC1)c1c[nH]c2ccccc12` the figure was 1% (inactive); with `O=C(COc1ccc(S(=O)(=O)N2CCCC2)cc1Cl)NC1CC1`, 8% (inactive).
On to `COc1ccc(CN(C(=O)CN2C(=O)COc3ccccc32)C2CCCC2)c(OC)c1`, for which the inhibition was 0% (inactive).
As for `COc1ccc(Cn2nnnc2C(c2cccs2)N2CCOCC2)cc1` (configuration not stated), the figure is 3% (inactive); as for `CCN1CCN(C(=O)c2cc3c(=O)n(C)c4ccccc4c3n2C)CC1`, 0% (inactive); as for `COc1nnc(-c2ccc(C)c(S(=O)(=O)NCCO)c2)c2ccccc12`, 3% (inactive).
As for `O=C(NCc1ccccn1)c1cccs1`, the inhibition is 0% (inactive).
As for `Cn1c(=O)[nH]c(=O)c2[nH]c(NCCCN3CCOCC3)nc21`, the figure is 0% (inactive); as for `C#CCN1C(=O)C(O)(CC(=O)c2cccc(OC)c2)c2ccccc21` (configuration not stated), 0% (inactive); as for `Cc1cccc2c(=O)oc(-c3ccc4c(c3)C(=O)N(CC3CCCO3)C4=O)nc12` (configuration not stated), 0% (inactive).
With `Cn1c(=O)c(-c2ccccc2)nn2c3ccccc3nc12` the figure was 0% (inactive); with `O=C(O)CCc1ccc(-c2ccc(F)cc2)n1CCC(=O)O`, 0% (inactive); with `COc1ccc2cnn(-c3ccccc3C)c(=O)c2c1OC`, 3% (inactive).
